SW480 rerep: A quantitative high throughput screen for small molecules that induce DNA re-replication in SW480 colon adenocarcinoma cells; SW480 DNA re-replication, Hoechst DNA content imaging, 48 h; Potency, µM (top dose mostly 46.1 µM), usual class: activators; actives 1.8% (n = 340,000); AID 624297, 2012; further: nearly all actives have a fitted effect of over 55% in size
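Quantitative HTS format with DMSO vehicle controls; 48 hr drug incubation at 37 C, then 40 min Hoechst staining and scanning imager measurement at 405 nm excitation.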
KB-V1 cytotox: qHTS assay for MDR1-selective chemotherapeutics: Primary screen using the drug-selected MDR subline cells KB-V1 | KB-V1 MDR cells viability, CellTiter-Glo, 72 h | Potency, µM (titrated, usually from 46.1 µM), hits mostly cytotoxic | actives 3.4% (n = 400,000) | AID 1347076, 2019; further: nearly all actives have a fitted effect of over 60% in size
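Readout: CellTiter-Glo luminescence, 10 min after addition. Cells: KB-V1 MDR subline, 72 h at 37 degrees C with compound. Analysis: corrected, normalized data fitted to concentration-effect curves.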
MCF10A rereplic: A quantitative high throughput screen for small molecules that induce DNA re-replication in MCF 10a normal breast cells; MCF 10A DNA re-replication, Hoechst nuclear intensity, 48 h; Potency, µM (titrated, usually from 46.1 µM), most hits filed as activators; actives 2.9% (n = 350,000); further: nearly all actives have a fitted effect of over 50% in size
IL1B secr inh: qHTS for Inhibitors of Inflammasome Signaling: IL-1-beta AlphaLISA Primary Screen | THP-1 LPS/ATP IL-1B secretion, AlphaLISA, 16 h; stronger effect = lower value | activity change, % at 57.5 µM | actives 4.7% (n = 360,000) | AID 743279, 2014; in the data active means activity change below about -50%; inconclusive means mostly about -30% to -49%
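Secreted IL-1B measured by AlphaLISA bead assay after 16 h compound exposure of THP-1 cells; compounds (final up to 57.5 uM) added 1 h before LPS (250 ng/mL) and ATP (1.25 mM) stimulation; lower signal means less secretion.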
KB-3-1 cytotox: qHTS assay for MDR1-selective chemotherapeutics: Primary screen using the parental adenocarcinoma cell KB-3-1; KB-3-1 viability, CellTiter-Glo ATP luminescence, 72 h; Potency, µM (top dose mostly 46.1 µM), actives largely listed as cytotoxic; actives 1.4% (n = 400,000); AID 1347075, 2019; further: nearly all actives have a fitted effect of over 60% in size
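Parental KB-3-1 adenocarcinoma cells in phenol-red-free DMEM with 10% FBS were pin-treated with compounds at several concentrations, incubated 72 h at 37 °C, and viability read by CellTiter-Glo luminescence; concentration-effect curves were fitted after normalization.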
Each line names hits and unclear results; the compound was inactive in the other large screens; ! = not confirmed by another sample. Rows were chosen to be rich in hits. Some 9.9% of all compounds tested hit in one or more screens of this group. Unless noted, the call rests on the fitted dose curve; in most records, active means well fitted curve in the direction sought with a large enough effect; inconclusive means small, poorly fitted or top-dose-only effect, or another doubt; inactive means no such curve, though single readings can be large; an effect the other way counts as inactive or inconclusive.

CCOc1ccccc1CNS(=O)(=O)c1ccc(-c2cnc(C3CC3)o2)cc1	SW480 rerep inconclusive, KB-V1 cytotox 1.46µM!, MCF10A rereplic 1.3µM, KB-3-1 cytotox 1.16µM
CCc1nc2ccc(C(=O)NC3CCN(Cc4ccccc4)CC3)cn2c1N(C)Cc1cccs1	IL1B secr inh -52 (no result: SW480 rerep, MCF10A rereplic)
COc1cccc2sc3ccc(NCCC4CCCN4C)cc3c(=O)c12 (stereo unspecified)	IL1B secr inh -69.7
OCC1(Cc2ccc(Cl)cc2)CCN(Cc2ccccc2F)CC1	KB-3-1 cytotox inconclusive
CCCC[n+]1ccc(-c2nc3ccc([N+](=O)[O-])cc3[nH]2)cc1	none
CCc1cccc(OCC(=O)Nc2ccc(C)c(S(=O)(=O)N3CCCCCC3)c2)c1	IL1B secr inh inconclusive
Cc1cc([N+](=O)[O-])ccc1NC(=O)Nc1ccc(F)cc1F	KB-V1 cytotox 15µM, MCF10A rereplic inconclusive, IL1B secr inh -82, KB-3-1 cytotox inconclusive
O=C(NCc1ccc2c(c1)OCO2)c1ccc(COc2cc(Cl)ccc2Cl)o1	KB-V1 cytotox inconclusive, IL1B secr inh inconclusive
Cc1ccc(C)c(S(=O)(=O)NCc2ccc(C(=O)N3CCN(c4ccccc4)CC3)cc2)c1	KB-V1 cytotox inconclusive, IL1B secr inh -62.8
Cc1c2cnn(-c3ccccc3)c(=O)c2c(C)n1C(C)C(=O)Nc1ccccc1C(F)(F)F (stereo unspecified)	none (no result: SW480 rerep, MCF10A rereplic, IL1B secr inh)
O=C(O)c1ccccc1CC(CCc1ccccc1)C(=O)O (stereo unspecified)	none
Oc1cccc(C=NNc2ccccn2)c1	KB-V1 cytotox inconclusive, IL1B secr inh -87
CCOc1ccc(-n2c(SCc3cc(=O)oc4cc(C)ccc34)nnc2-c2cccnc2)cc1	KB-V1 cytotox inconclusive, IL1B secr inh -54
Cc1cccc(C2NC(=O)c3c(sc(C)c3C)N2)c1O (stereo unspecified)	none
COc1cc2ncnc(NCc3cccs3)c2cc1OC	KB-V1 cytotox inconclusive, MCF10A rereplic 2.6µM, KB-3-1 cytotox inconclusive
CC(=O)NC(c1ccc(F)c(F)c1)c1nc(-c2cc3ccccc3o2)cs1 (stereo unspecified)	none (no result: SW480 rerep, MCF10A rereplic)
CCSc1nc2ccccc2[nH]1	none
CCc1cc(C(=O)N/N=C/c2ccc(O)cc2)c2ccccc2n1	SW480 rerep inconclusive, MCF10A rereplic 23.1µM, KB-3-1 cytotox inconclusive
COc1cc(C)ccc1S(=O)(=O)NC(=O)C1(C)CCN1C(=O)c1ccc(C(F)(F)F)nc1C (stereo unspecified)	none (no result: SW480 rerep, MCF10A rereplic)
O=C(CCCc1nc(-c2ccc(Cl)cc2)no1)N1CCOCC1	KB-V1 cytotox 9.2µM, KB-3-1 cytotox inconclusive
Cc1cc(/C([O-])=C(/C(=S)Nc2ccc(F)cc2)[n+]2ccccc2)c(C)n1-c1ccc(F)cc1	KB-V1 cytotox 23µM
Cc1ccccc1Cn1c(CN2CCc3ccccc3C2)nc2c1c(=O)n(C)c(=O)n2C	KB-V1 cytotox 23.1µM, IL1B secr inh -58.6
COc1ccc(N(C(=O)Cn2nnc(-c3ccc(F)cc3)n2)C(C)C(=O)NC2CCCC2)cc1 (stereo unspecified)	SW480 rerep inconclusive
CCc1ccc(/C=N/NC(=O)c2cc(C3CC3)nc3ccccc23)s1	SW480 rerep 18.4µM, KB-V1 cytotox 5.17µM, MCF10A rereplic 7.31µM, KB-3-1 cytotox 5.17µM
Cc1ccc(NC(=S)NC(NC(=O)c2ccccc2)C(Cl)(Cl)Cl)c(C)c1 (stereo unspecified)	KB-V1 cytotox 16µM, MCF10A rereplic inconclusive, IL1B secr inh inconclusive, KB-3-1 cytotox inconclusive
O=C(CSc1nnc(-c2ccccc2)n1-c1ccc(Cl)cc1)N/N=C/c1ccco1	KB-V1 cytotox 16µM
O=C(NC(=O)c1cnccc1C(F)(F)F)Nc1ccccc1	SW480 rerep inconclusive
CN1CCN(Cn2cc(/C=C/C(=O)c3ccccc3)c3ccccc32)CC1	SW480 rerep inconclusive, KB-V1 cytotox inconclusive, MCF10A rereplic inconclusive, IL1B secr inh -65.9
CCOC(=O)C1(CC)Oc2ccccc2C(c2ccc(OC)cc2)=C1C(=O)OC (stereo unspecified)	none
O=[N+]([O-])c1ccc(-c2nc(-c3cccs3)c(-c3cccs3)[nH]2)cc1	SW480 rerep inconclusive, KB-V1 cytotox inconclusive, MCF10A rereplic inconclusive, IL1B secr inh -80.7, KB-3-1 cytotox inconclusive
CCOc1ccc(CCNC(=O)CCc2nnc3ccc(N4CCCCC4)nn23)cc1OCC	none
CCc1cccc(NC(=O)C(Cc2ccccc2)NS(=O)(=O)c2ccc3c(c2)oc(=O)n3C)c1 (stereo unspecified)	none (no result: SW480 rerep, MCF10A rereplic, IL1B secr inh)
O=C(NNc1cc(Br)c(O)c(Br)c1)c1ccccc1	MCF10A rereplic inconclusive
O=[N+]([O-])c1ccc2c(c1)C(N1CCN(CCO)CC1)Cc1ccc(F)cc1S2 (stereo unspecified)	none (no result: SW480 rerep, MCF10A rereplic)
COc1ccc(-c2n[nH]c(C)c2-c2ccc(Cl)cc2)c(O)c1OC	KB-V1 cytotox inconclusive, MCF10A rereplic 18.4µM, KB-3-1 cytotox inconclusive
O=C(OCC(=O)N1CCN(C(=O)c2ccco2)CC1)c1cc(-c2ccc(Cl)c(Cl)c2Cl)nc2ccccc12	SW480 rerep inconclusive, KB-V1 cytotox 20.6µM, MCF10A rereplic inconclusive, KB-3-1 cytotox inconclusive
CC(C)CN(CC(C)C)C(=O)C1CCCN(S(=O)(=O)c2ccc3c(c2)oc(=O)n3C)C1 (stereo unspecified)	none (no result: SW480 rerep, MCF10A rereplic, IL1B secr inh)
O=C(CN1CCSCC1)N/N=C/c1cccc(Cl)c1	none
CC1C(=O)N2CCCc3cc(NC(=O)C4CC4)cc1c32 (stereo unspecified)	none
NC(Cc1ccc(C(F)(F)F)cc1)c1csc(Nc2cc(Oc3ccccc3)ncn2)n1 (stereo unspecified)	KB-V1 cytotox inconclusive, IL1B secr inh -89, KB-3-1 cytotox inconclusive (no result: SW480 rerep, MCF10A rereplic)
COc1ccc(C2=NN(C(C)=O)C(c3cn(-c4ccccc4)nc3-c3cccs3)C2)cc1 (stereo unspecified)	none (no result: SW480 rerep, MCF10A rereplic, IL1B secr inh)
COc1ccc(OC)c(NC(=O)C(C)n2c(=O)c(-c3ccccc3NC(C)=O)nc3ccccc32)c1 (stereo unspecified)	none (no result: SW480 rerep, MCF10A rereplic, IL1B secr inh)
CC(C)(C)NC(=O)C(c1ccco1)N(C(=O)Cn1nnc(-c2ccc(F)cc2)n1)c1ccccc1F (stereo unspecified)	SW480 rerep inconclusive, KB-V1 cytotox 18.4µM, IL1B secr inh inconclusive
COc1ccccc1-c1cc(C(F)(F)F)nc(N2CCCCC2)n1	none
O=C(C[n+]1cccc(CNC(=O)c2ccc(OC(F)F)cc2)c1)c1ccccc1	IL1B secr inh -90.9
CC(=O)Oc1cccc(N2C(=O)c3ccc(C(=O)O)cc3C2=O)c1	none
CCCC(=O)NC(c1ccco1)c1cc(Cl)c2cccnc2c1O (stereo unspecified)	SW480 rerep inconclusive, KB-V1 cytotox inconclusive, MCF10A rereplic inconclusive
CC(O)CNc1nc2ccccc2n1CC(=O)NC12CC3CC(CC(C3)C1)C2 (stereo unspecified)	none
CCc1nccn1CCC(=O)NC1CC(C)(C)Cc2c1cnn2-c1cccc(F)c1 (stereo unspecified)	MCF10A rereplic inconclusive, KB-3-1 cytotox inconclusive

Screening data deposited in PubChem by National Center for Advancing Translational Sciences (NCATS).
